HSP90 refold inh: inhibitors of HSP90 luciferase refolding in rabbit reticulocyte lysate. inhibition, % at 5.6 µM. hit rate 0.91% among 290,000. luciferase refolding luminescence, 3 h;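 active means inhibition above the screen-wide mean plus 3 SD, computed separately per campaign, cut at about 16% in these data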;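 further: 0% = DMSO wells and 100% = 60 µM geldanamycin wells; inhibitors lower the luminescence because luciferase stays unfolded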
SENP6 block: blocks the human protease SENP6. hit rate 1.8% among 330,000. inhibition, % at 10 µM. Recombinant SENP6 catalytic domain, aminoluciferin luminescence. Q9GZR1. AID 2599;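 active means inhibition above about 50% at the single tested dose, limit read from the data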;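 further: plate controls were DMSO wells with enzyme for no effect and DMSO wells lacking enzyme for full effect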
SENP7 block: blocks the human protease SENP7 | Q9BQF6 | recombinant SENP7, Z-RLRGG-aminoluciferin luminescence, 40 min | inhibition, % at 5 µM | hit rate 1.5% among 330,000;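 active means inhibition above about 50% at the single test dose, limit read from the data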;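 further: plate controls were DMSO with enzyme for no effect and no enzyme buffer wells for full effect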
SENP8 block-1: SENP8 protease inhibition; Q96LD8; purified SENP8, Z-RLRGG-aminoluciferin cleavage, luminescence; inhibition, % at 10 µM; hit rate 1.2% among 330,000; AID 2540; in the data active means inhibition above about 50%
Target sequence (Q96LD8 whole entry, looked up): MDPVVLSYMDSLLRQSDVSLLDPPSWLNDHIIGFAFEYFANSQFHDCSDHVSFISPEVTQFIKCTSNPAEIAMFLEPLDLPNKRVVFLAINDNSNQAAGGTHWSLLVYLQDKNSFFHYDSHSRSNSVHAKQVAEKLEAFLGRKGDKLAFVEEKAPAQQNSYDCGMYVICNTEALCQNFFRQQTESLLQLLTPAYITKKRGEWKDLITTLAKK
SENP8 block-2: blocks human SENP8 cleavage of Nedd8 substrate; Q96LD8; recombinant SENP8, Nedd8 substrate fluorescence; inhibition, % at 20 µM; hit rate 0.64% among 360,000; in the data active means inhibition mostly above about 40%, no sharp cut-off; inactive means mostly below about 27%
LGR2 antag: Drosophila LGR2 receptor signaling inhibition | HEK293 LGR2, CRE-luciferase, bursicon-stimulated, 4 h | inhibition, % at 9.99 µM | hit rate 0.35% among 380,000;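 active means drop in luminescence signal, shown as inhibition above about 50% in the replicate tests, limit read from the data, passing the limit was not always enough; inconclusive means probably only some replicates passing the limit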;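 further: agonist challenge used bursicon conditioned medium at about half maximal strength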
HSP90 confirm: confirmation of HSP90 inhibitors; rabbit reticulocyte lysate, luciferase refolding luminescence, 3 h; AID 1846; shares compounds with HSP90 refold inh; inhibition, % at 5.9 µM; hit rate 64% among 2,300; in the data active means inhibition above about 18%;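 further: 0% = vehicle wells and 100% = reference inhibitor wells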
FLuc counter: firefly luciferase inhibition, HSP90 counter-screen. shares compounds with HSP90 refold inh. purified native firefly luciferase, luminescence. inhibition, % at 5.9 µM. hit rate 48% among 2,300;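 active means inhibition above the mean inhibition of all tested sample wells plus 3 SD, cut at about 10% in these data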;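 further: 0% = DMSO with luciferase and 100% = wells lacking luciferase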
SENP8 conf: confirmation of human SENP8 protease inhibitors | shares compounds with SENP7 block | Recombinant SENP8, Z-RLRGG-aminoluciferin luminescence, 60 min | inhibition, % at 12.5 µM | hit rate 40% among 6,200 | AID 488912;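 active means mean inhibition across replicates above about 50%, limit read from the data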
SENP6 conf: human SENP6 inhibition, confirmed | shares compounds with SENP7 block | recombinant SENP6, Z-RLRGG-aminoluciferin luminescence | inhibition, % at 12.5 µM | hit rate 58% among 6,200
SENP7 conf: human SENP7 inhibition, confirmed | AID 488917 | inhibition, % at 12.5 µM | hit rate 69% among 6,200 | recombinant SENP7, Z-RLRGG-aminoluciferin luminescence, 40 min | shares compounds with SENP7 block
Casp3 SENP sel: inhibits human caspase-3 in SENP selectivity test. shares compounds with SENP7 block. AID 488918. inhibition, % at 12.5 µM. hit rate 60% among 6,200. purified caspase-3, Z-DEVD-aminoluciferin luminescence, 60 min;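 active means mean inhibition above about 50%, limit read from the data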;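 further: plate controls were enzyme with DMSO for no effect and wells without caspase-3 for full effect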
Target sequence (P42574 28-227 limits assumed): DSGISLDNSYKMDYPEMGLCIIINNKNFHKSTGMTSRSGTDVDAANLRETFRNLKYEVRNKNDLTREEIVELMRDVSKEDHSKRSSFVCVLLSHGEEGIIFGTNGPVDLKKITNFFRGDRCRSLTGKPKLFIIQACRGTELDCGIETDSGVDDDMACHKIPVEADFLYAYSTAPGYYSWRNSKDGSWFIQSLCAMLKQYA
Luc interf: counter-screen for SENP inhibitors: luminescence interference. shares compounds with SENP7 block. Pre-incubated SENP8/Z-RLRGG-aminoluciferin, luciferase luminescence interference. inhibition, % at 12.5 µM. hit rate 39% among 6,200;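 active means mean inhibition above about 50% when retested at one dose, limit read from the data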;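 further: plate controls were DMSO wells with completed reaction for no effect and substrate without enzyme for full effect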
Starred values were filed as active, the others as inactive. Compounds with a hit are over-represented: about 2.3% of the library has one in this group of screens.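 How the source made its calls, unless noted: active means mean inhibition above about 50% in the one-dose retest (limit read from the data); inactive means the rest.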

Screening C[C@H](CO)N1C[C@H](C)[C@H](CN(C)Cc2ccc(C(=O)Nc3ccccc3N)cc2)Oc2ccc(NC(=O)Cc3ccccc3)cc2CC1=O returned LGR2 antag -4.
`COc1ccc(S(=O)(=O)N(C)C[C@@H]2Oc3c(NC(=O)C4CCCCC4)cccc3C(=O)N([C@@H](C)CO)C[C@H]2C)cc1` gave LGR2 antag 8.
COc1ccc(-c2cc3nc(CCl)[nH]c(=O)c3s2)cc1 was read as HSP90 refold inh 50*, SENP6 block 94*, SENP7 block 59*, SENP8 block-1 83*, SENP8 block-2 -336, LGR2 antag 68*, HSP90 confirm 56*, FLuc counter 59*, SENP8 conf 66*, SENP6 conf 91*, SENP7 conf 70*, Casp3 SENP sel 82* and Luc interf 32.
O=C(/C=C/Nc1ccc(Br)cc1F)c1ccccc1 was read as HSP90 refold inh 23*, SENP6 block 94*, SENP7 block 100*, SENP8 block-1 94*, SENP8 block-2 -27, HSP90 confirm 84*, FLuc counter 78*, SENP8 conf -27, SENP6 conf 15, SENP7 conf 36, Casp3 SENP sel 65* and Luc interf 9.
For O=C(C[C@@H]1CC[C@H](NC(=O)c2ccccc2)[C@H](CO)O1)NCCc1ccncc1 the results were LGR2 antag -15.
`CC(=O)CSc1nc2ccccc2o1` gave HSP90 refold inh 4, SENP6 block 1, SENP7 block -11, SENP8 block-1 -11 and SENP8 block-2 26.
For C[C@H](CO)N1C[C@H](C)[C@H](CN(C)Cc2ccc(-c3ccccc3)cc2)Oc2ccc(NC(=O)C3CCCCC3)cc2C1=O the results were LGR2 antag 7.
For Cc1ccc(C(=O)Nc2ccsc2C(=O)O)cc1 the results were HSP90 refold inh 18*, SENP6 block 94*, SENP7 block 94*, SENP8 block-1 92*, SENP8 block-2 15, LGR2 antag -47, HSP90 confirm 13, FLuc counter -1, SENP8 conf 1, SENP6 conf 97*, SENP7 conf 102*, Casp3 SENP sel 98* and Luc interf 96*.
`O=C(NCCO)c1ccc2c3n(nc2c1)-c1ccccc1CO3` gave SENP6 block 21, SENP7 block 9, SENP8 block-1 24, SENP8 block-2 -202 and LGR2 antag -47.
`COc1ccc(/C=N/Nc2nc(C(=O)O)cs2)cc1` gave HSP90 refold inh 66*, SENP6 block 93*, SENP7 block 97*, SENP8 block-1 96*, SENP8 block-2 -120, LGR2 antag -42, HSP90 confirm 90*, FLuc counter 74*, SENP8 conf 97*, SENP6 conf 98*, SENP7 conf 102*, Casp3 SENP sel 63* and Luc interf 98*.
CCC(=O)Nc1ccc2c(c1)C(=O)N(C)C[C@@H](OC)[C@@H](C)CN(C(=O)c1cnccn1)[C@H](C)CO2 was read as LGR2 antag -6.

Source: PubChem BioAssay (several laboratories)
